# Assay results: ChEMBL document CHEMBL2218924, “A broad activity screen in support of a chemogenomic map for kinase signalling research and drug discovery” (Biochem J, 2013)
# Columns and labels:
# [1] = target: Mitogen-activated protein kinase 14 (Homo sapiens) (UniProt Q16539); details: at 1 µM
# [2] = target: Mitogen-activated protein kinase 14 (Homo sapiens) (UniProt Q16539); details: at 10 µM
# [3] = target: Mitogen-activated protein kinase 11 (Homo sapiens) (UniProt Q15759); details: at 10 µM
# Mitogen-activated protein kinase 11 (Homo sapiens), sequence (Q15759 whole entry): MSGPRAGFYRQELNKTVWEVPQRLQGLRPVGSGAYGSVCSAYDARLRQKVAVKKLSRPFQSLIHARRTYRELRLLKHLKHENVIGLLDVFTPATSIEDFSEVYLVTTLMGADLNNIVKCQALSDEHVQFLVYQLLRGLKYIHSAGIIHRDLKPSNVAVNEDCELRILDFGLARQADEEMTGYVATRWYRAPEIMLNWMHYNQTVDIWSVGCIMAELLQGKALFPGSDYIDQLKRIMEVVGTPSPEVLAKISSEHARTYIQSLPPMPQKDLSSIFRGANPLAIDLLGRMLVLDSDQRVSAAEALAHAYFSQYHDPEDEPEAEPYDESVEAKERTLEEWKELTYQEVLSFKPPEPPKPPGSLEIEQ
# [4] = target: T1, Tyrosine-protein kinase receptor TYRO3 (Homo sapiens) (UniProt Q06418); details: at 1 µM
# T1 sequence (whole entry): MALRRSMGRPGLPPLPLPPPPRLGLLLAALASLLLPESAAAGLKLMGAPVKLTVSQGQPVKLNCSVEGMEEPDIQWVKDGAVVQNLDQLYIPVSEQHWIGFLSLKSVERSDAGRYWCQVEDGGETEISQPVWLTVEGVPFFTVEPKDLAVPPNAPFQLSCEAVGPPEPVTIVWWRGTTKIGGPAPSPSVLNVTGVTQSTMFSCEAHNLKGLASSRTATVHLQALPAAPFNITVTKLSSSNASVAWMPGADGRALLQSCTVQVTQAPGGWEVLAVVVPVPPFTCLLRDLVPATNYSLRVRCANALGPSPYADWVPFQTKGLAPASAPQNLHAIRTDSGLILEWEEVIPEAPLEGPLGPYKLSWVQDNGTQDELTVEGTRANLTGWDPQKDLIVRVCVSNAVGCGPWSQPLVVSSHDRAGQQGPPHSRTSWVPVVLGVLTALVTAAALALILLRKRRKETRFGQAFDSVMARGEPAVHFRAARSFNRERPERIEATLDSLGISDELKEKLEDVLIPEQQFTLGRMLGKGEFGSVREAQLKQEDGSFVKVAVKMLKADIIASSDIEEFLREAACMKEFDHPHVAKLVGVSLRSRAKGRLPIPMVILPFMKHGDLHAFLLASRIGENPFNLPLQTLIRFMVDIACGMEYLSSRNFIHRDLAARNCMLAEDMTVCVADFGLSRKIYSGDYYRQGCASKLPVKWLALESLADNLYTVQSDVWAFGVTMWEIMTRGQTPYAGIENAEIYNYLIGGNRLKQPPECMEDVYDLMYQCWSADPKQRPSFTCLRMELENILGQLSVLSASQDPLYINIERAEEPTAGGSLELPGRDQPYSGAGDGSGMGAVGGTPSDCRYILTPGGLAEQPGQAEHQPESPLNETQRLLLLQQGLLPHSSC
# [5] = target: T1, Tyrosine-protein kinase receptor TYRO3 (Homo sapiens); details: at 10 µM
# [6] = target: Ribosomal protein S6 kinase alpha-1 (Homo sapiens) (UniProt Q15418); details: at 1 µM
# Ribosomal protein S6 kinase alpha-1 (Homo sapiens), sequence (Q15418 whole entry): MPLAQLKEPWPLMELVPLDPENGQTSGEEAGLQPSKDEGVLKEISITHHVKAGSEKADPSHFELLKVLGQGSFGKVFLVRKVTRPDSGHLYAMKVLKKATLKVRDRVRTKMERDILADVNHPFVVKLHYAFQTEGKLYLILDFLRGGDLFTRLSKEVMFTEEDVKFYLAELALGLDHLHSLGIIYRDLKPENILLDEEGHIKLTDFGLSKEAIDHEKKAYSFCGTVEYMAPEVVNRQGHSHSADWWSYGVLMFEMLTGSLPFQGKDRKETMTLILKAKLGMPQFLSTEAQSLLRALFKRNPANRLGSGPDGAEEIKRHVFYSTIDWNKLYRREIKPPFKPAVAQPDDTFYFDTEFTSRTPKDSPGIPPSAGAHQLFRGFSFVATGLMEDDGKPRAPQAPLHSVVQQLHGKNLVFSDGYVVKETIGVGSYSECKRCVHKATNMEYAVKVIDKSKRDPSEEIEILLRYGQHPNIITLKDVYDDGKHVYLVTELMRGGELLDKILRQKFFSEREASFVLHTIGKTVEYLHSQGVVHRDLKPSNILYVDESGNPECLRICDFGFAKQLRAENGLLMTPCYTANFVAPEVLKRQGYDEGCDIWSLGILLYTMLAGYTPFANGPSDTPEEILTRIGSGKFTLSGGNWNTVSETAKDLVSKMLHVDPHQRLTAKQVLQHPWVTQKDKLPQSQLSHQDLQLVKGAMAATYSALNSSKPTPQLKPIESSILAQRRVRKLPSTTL
# [7] = target: Ribosomal protein S6 kinase alpha-1 (Homo sapiens) (UniProt Q15418); details: at 10 µM
# [8] = target: Ribosomal protein S6 kinase alpha-3 (Homo sapiens) (UniProt P51812); details: at 1 µM
# Ribosomal protein S6 kinase alpha-3 (Homo sapiens), sequence (P51812 whole entry): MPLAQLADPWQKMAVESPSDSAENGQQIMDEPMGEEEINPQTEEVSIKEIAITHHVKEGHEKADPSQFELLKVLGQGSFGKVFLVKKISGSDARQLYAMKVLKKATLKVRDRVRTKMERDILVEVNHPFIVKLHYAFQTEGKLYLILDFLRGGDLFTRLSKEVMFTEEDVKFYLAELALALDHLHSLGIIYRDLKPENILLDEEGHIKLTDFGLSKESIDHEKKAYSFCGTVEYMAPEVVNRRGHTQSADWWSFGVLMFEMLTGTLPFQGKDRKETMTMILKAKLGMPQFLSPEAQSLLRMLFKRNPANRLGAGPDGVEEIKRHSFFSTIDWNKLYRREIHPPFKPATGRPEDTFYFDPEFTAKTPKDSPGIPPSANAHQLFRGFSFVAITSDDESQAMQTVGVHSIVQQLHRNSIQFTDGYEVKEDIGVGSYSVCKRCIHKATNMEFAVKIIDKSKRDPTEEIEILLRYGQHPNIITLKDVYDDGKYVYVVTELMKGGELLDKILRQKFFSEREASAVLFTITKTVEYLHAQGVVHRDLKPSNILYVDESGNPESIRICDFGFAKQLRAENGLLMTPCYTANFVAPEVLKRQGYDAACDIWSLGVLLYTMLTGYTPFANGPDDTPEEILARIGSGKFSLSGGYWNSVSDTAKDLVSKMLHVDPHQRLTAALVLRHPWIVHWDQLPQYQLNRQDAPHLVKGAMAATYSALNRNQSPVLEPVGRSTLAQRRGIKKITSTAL
# [9] = target: Ribosomal protein S6 kinase alpha-3 (Homo sapiens) (UniProt P51812); details: at 10 µM
# [10] = target: Ribosomal protein S6 kinase alpha-2 (Homo sapiens) (UniProt Q15349); details: at 1 µM
# Ribosomal protein S6 kinase alpha-2 (Homo sapiens), sequence (Q15349 whole entry): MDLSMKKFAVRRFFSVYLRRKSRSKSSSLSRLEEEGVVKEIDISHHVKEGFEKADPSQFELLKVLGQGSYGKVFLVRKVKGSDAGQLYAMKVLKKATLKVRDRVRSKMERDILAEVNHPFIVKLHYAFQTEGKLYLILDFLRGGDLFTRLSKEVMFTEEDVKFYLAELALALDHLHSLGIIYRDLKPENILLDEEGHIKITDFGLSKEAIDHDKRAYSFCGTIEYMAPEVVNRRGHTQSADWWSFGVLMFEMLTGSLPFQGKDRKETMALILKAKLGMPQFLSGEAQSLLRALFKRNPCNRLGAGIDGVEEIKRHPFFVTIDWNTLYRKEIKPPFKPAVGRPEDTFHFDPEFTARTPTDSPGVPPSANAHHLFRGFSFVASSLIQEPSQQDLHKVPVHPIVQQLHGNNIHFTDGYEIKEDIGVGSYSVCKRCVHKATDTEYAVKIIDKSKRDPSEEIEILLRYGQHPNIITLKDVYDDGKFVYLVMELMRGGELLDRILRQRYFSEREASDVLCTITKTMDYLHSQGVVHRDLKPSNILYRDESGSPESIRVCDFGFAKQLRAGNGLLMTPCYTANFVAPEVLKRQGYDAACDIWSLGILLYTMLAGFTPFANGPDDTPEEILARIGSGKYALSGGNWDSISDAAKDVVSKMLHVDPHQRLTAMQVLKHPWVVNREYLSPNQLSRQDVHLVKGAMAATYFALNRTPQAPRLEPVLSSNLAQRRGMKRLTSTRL
# [11] = target: Ribosomal protein S6 kinase alpha-2 (Homo sapiens) (UniProt Q15349); details: at 10 µM
# [12] = target: Ribosomal protein S6 kinase alpha-6 (Homo sapiens) (UniProt Q9UK32); details: at 1 µM
# Ribosomal protein S6 kinase alpha-6 (Homo sapiens), sequence (Q9UK32 whole entry): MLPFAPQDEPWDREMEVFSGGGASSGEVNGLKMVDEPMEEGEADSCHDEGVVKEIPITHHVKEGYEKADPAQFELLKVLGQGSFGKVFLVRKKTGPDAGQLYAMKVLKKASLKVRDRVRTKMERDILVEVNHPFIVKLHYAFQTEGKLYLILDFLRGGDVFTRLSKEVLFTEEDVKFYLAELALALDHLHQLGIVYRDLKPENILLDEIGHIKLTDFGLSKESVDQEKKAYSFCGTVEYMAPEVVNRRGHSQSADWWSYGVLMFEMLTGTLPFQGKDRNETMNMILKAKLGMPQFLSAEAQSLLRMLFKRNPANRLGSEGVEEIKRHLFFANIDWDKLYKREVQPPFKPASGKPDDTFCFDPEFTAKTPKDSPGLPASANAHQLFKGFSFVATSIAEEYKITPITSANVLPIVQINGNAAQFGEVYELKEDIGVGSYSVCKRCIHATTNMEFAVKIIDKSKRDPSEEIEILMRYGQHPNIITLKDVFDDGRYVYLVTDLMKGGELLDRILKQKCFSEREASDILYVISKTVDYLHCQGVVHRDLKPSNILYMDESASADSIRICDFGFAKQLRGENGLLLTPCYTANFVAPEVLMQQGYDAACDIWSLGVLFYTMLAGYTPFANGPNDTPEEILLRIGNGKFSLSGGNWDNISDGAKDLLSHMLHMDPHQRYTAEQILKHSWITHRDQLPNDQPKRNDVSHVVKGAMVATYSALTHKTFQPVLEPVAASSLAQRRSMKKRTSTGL
# [13] = target: Ribosomal protein S6 kinase alpha-6 (Homo sapiens) (UniProt Q9UK32); details: at 10 µM
# [14] = target: Mitogen-activated protein kinase 11 (Homo sapiens) (UniProt Q15759); details: at 1 µM
# [15] = target: T2, Mitogen-activated protein kinase 12 (Homo sapiens) (UniProt P53778); details: at 1 µM
# T2 sequence (whole entry): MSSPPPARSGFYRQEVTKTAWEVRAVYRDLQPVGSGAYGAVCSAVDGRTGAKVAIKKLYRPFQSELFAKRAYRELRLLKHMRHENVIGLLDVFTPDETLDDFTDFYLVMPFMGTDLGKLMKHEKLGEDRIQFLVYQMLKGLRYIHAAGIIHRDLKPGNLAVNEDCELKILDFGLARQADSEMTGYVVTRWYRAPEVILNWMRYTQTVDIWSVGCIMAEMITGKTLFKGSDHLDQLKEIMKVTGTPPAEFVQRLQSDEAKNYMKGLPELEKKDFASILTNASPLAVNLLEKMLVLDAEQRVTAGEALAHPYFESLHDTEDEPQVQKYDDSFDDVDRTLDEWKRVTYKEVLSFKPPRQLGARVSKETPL
# [16] = target: T2, Mitogen-activated protein kinase 12 (Homo sapiens); details: at 10 µM
# [17] = target: T3, Mitogen-activated protein kinase 13 (Homo sapiens) (UniProt O15264); details: at 1 µM
# T3 sequence (whole entry): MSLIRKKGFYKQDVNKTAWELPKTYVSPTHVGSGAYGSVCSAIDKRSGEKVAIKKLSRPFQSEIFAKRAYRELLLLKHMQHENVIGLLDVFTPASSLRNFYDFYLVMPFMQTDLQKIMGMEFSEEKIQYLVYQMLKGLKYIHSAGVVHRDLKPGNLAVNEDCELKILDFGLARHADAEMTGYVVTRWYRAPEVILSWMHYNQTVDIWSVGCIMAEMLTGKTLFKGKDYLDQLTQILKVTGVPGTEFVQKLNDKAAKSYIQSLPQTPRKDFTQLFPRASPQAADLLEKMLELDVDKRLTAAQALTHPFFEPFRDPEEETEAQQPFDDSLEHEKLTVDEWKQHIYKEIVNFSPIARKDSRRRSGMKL
# [18] = target: T3, Mitogen-activated protein kinase 13 (Homo sapiens); details: at 10 µM
# [19] = target: T4, Serine/threonine-protein kinase Sgk1 (Homo sapiens) (UniProt O00141); details: at 1 µM
# T4 sequence (whole entry): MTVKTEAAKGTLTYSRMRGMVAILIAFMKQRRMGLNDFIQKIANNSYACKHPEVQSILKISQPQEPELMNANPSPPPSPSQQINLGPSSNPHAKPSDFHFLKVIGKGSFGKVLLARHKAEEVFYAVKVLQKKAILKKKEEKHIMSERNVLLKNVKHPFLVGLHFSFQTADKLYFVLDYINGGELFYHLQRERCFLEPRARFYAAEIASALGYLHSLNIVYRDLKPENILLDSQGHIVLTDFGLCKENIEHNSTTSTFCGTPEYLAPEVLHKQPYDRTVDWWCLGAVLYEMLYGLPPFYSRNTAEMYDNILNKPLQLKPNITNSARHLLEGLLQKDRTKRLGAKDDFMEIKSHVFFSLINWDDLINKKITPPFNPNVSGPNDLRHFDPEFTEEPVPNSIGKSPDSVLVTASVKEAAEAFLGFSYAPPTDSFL
# [20] = target: T4, Serine/threonine-protein kinase Sgk1 (Homo sapiens); details: at 10 µM
# Mitogen-activated protein kinase 14 (Homo sapiens), sequence (Q16539 whole entry): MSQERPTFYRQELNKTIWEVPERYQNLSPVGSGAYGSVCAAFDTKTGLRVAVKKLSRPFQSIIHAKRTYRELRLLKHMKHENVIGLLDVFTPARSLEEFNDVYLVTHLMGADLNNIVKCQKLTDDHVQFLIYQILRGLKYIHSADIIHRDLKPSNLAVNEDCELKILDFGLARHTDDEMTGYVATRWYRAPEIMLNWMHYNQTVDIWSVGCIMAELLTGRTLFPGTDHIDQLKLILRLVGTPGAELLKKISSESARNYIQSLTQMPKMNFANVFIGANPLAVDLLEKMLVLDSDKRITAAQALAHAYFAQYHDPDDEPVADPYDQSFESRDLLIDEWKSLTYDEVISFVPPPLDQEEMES
smiles,measurement,setting,value
COc1cc2nccc(Oc3ccc(NC(=O)Nc4cc(C)on4)c(Cl)c3)c2cc1OC,residual activity,[1],23%
same,residual activity,[2],5%
same,residual activity,[3],5%
COc1cc2ncnc(Nc3ccc(OCc4ccccc4)cc3)c2cc1OC,residual activity,[4],41%
same,residual activity,[5],60%
same,residual activity,[6],106%
same,residual activity,[7],83%
same,residual activity,[8],52%
same,residual activity,[9],46%
same,residual activity,[10],110%
same,residual activity,[11],72%
same,residual activity,[12],106%
same,residual activity,[13],133%
same,residual activity,[1],102%
same,residual activity,[2],106%
same,residual activity,[14],107%
same,residual activity,[3],102%
same,residual activity,[15],111%
same,residual activity,[16],115%
same,residual activity,[17],127%
same,residual activity,[18],109%
same,residual activity,[19],115%
same,residual activity,[20],80%
O=[N+]([O-])/C=C/c1ccc2c(c1)OCO2,residual activity,[4],100%
same,residual activity,[5],111%
same,residual activity,[6],137%
same,residual activity,[7],106%
same,residual activity,[8],118%
same,residual activity,[9],100%
same,residual activity,[10],105%
same,residual activity,[11],94%
same,residual activity,[12],128%
same,residual activity,[13],94%
same,residual activity,[1],93%
same,residual activity,[2],105%
same,residual activity,[14],102%
same,residual activity,[3],110%
same,residual activity,[15],107%
same,residual activity,[16],99%
same,residual activity,[17],103%
same,residual activity,[18],98%
same,residual activity,[19],76%
same,residual activity,[20],105%
Cc1cc(Nc2nc(-c3ccccc3)nc3ccccc23)n[nH]1,residual activity,[15],103%
COc1cc2ncnc(Nc3ccc(Oc4ccccc4)cc3)c2cc1OC,residual activity,[15],108%
same,residual activity,[16],101%
CC(C)(C)n1nc(Cc2cccc3ccccc23)c2c(N)ncnc21,residual activity,[15],100%
same,residual activity,[16],98%
N/C(=N\[N+](=O)[O-])N/N=C\c1ccc(-c2cccc([N+](=O)[O-])c2)o1,residual activity,[8],43%
same,residual activity,[9],52%
same,residual activity,[12],93%
same,residual activity,[13],96%
same,residual activity,[1],81%
same,residual activity,[2],91%
COc1ccc2c(c1)/C(=C/c1cnc[nH]1)C(=O)N2,residual activity,[4],97%
same,residual activity,[5],73%
same,residual activity,[6],60%
same,residual activity,[7],17%
same,residual activity,[10],30%
same,residual activity,[11],4%
same,residual activity,[12],53%
same,residual activity,[13],12%
O=c1[nH]c2ccccc2n1C1CCN(Cc2ccc(-c3nc4cc5[nH]cnc5cc4nc3-c3ccccc3)cc2)CC1,residual activity,[4],91%
same,residual activity,[5],91%
same,residual activity,[6],117%
same,residual activity,[7],84%
same,residual activity,[8],68%
same,residual activity,[9],35%
same,residual activity,[10],108%
same,residual activity,[11],93%
same,residual activity,[12],106%
same,residual activity,[13],109%
same,residual activity,[1],75%
same,residual activity,[2],113%
same,residual activity,[14],100%
same,residual activity,[3],103%
same,residual activity,[15],108%
same,residual activity,[16],82%
same,residual activity,[18],91%
same,residual activity,[19],106%
same,residual activity,[20],68%
CCCCc1c(-c2ccc(OC)cc2)[nH]c2nccnc12,residual activity,[15],103%
same,residual activity,[16],112%
CCn1cnc2c(Nc3cccc(Cl)c3)nc(N[C@@H]3CCCC[C@@H]3N)nc21,residual activity,[4],93%
same,residual activity,[5],50%
same,residual activity,[6],67%
same,residual activity,[7],16%
same,residual activity,[8],28%
same,residual activity,[9],4%
same,residual activity,[10],30%
same,residual activity,[11],5%
same,residual activity,[12],24%
same,residual activity,[13],7%
same,residual activity,[1],90%
same,residual activity,[2],61%
same,residual activity,[14],94%
same,residual activity,[3],76%
same,residual activity,[16],94%
same,residual activity,[18],81%
same,residual activity,[19],91%
same,residual activity,[20],90%
O=C1c2ccccc2-c2nc3nnnn3nc21,residual activity,[4],106%
same,residual activity,[5],114%
same,residual activity,[6],109%
same,residual activity,[7],103%
same,residual activity,[8],67%
same,residual activity,[9],53%
same,residual activity,[10],120%
same,residual activity,[11],106%
same,residual activity,[1],111%
same,residual activity,[2],112%
same,residual activity,[14],102%
same,residual activity,[3],104%
same,residual activity,[15],130%
same,residual activity,[16],117%
same,residual activity,[17],119%
same,residual activity,[18],101%
same,residual activity,[19],146%
same,residual activity,[20],71%
O=C1Nc2ccccc2/C1=C1/Nc2ccccc2/C1=N\OCCC(O)CO (stereo not drawn),residual activity,[15],95%
O=C(Nc1cccc(Nc2nccc(Nc3cccc(C(F)(F)F)c3)n2)c1)C1CC1,residual activity,[15],98%
same,residual activity,[16],95%
Cc1ccc(NC2=CC(=O)c3sc(C)nc3C2=O)cc1,residual activity,[15],87%
same,residual activity,[16],102%
O=Nc1c(-c2c(O)[nH]c3ccccc23)[nH]c2ccccc12,residual activity,[15],95%
same,residual activity,[16],84%
c1cc(-c2cnn3cc(-c4ccc(OCCN5CCCCC5)cc4)cnc23)ccn1,residual activity,[4],104%
same,residual activity,[5],67%
same,residual activity,[7],74%
same,residual activity,[8],46%
same,residual activity,[9],28%
same,residual activity,[11],50%
same,residual activity,[12],68%
same,residual activity,[13],63%
same,residual activity,[20],66%
O=C1NC(=O)C(c2cn(CCCn3ccnc3)c3ccccc23)=C1Nc1ccccc1,residual activity,[15],104%
same,residual activity,[16],100%
N#Cc1c(NC(=O)c2cccc3ccccc23)sc2c1CCCC2,residual activity,[15],96%
Nc1ncnc2c1c(-c1ccc(Oc3ccccc3)cc1)cn2C1CCCC1,residual activity,[15],99%
same,residual activity,[16],97%
O=C1NC(=O)c2c1c1c3ccccc3n3c1c1c2c2ccccc2n1C1CCC3O1,residual activity,[6],13%
same,residual activity,[7],7%
same,residual activity,[8],11%
same,residual activity,[9],3%
same,residual activity,[10],8%
same,residual activity,[11],8%
same,residual activity,[12],9%
same,residual activity,[13],17%
same,residual activity,[19],53%
same,residual activity,[20],43%
COc1cc2c(cc1OC)-c1n[nH]c(Nc3cccc(F)c3)c1C2,residual activity,[15],100%
CCc1nc(-c2ccc(OC)cc2)[nH]c1-c1ccncc1,residual activity,[4],107%
same,residual activity,[5],108%
same,residual activity,[6],105%
same,residual activity,[7],104%
same,residual activity,[8],52%
same,residual activity,[9],55%
same,residual activity,[14],56%
same,residual activity,[3],72%
same,residual activity,[15],108%
same,residual activity,[16],104%
O=C1Nc2ccc3ncsc3c2/C1=C/c1c[nH]cn1,residual activity,[4],56%
same,residual activity,[5],45%
same,residual activity,[6],28%
same,residual activity,[7],4%
same,residual activity,[8],18%
same,residual activity,[9],1%
same,residual activity,[10],5%
same,residual activity,[11],-1%
same,residual activity,[12],14%
same,residual activity,[13],2%
same,residual activity,[1],80%
same,residual activity,[2],74%
same,residual activity,[14],71%
same,residual activity,[3],35%
same,residual activity,[15],50%
same,residual activity,[16],16%
same,residual activity,[17],62%
same,residual activity,[18],24%
same,residual activity,[19],31%
same,residual activity,[20],7%
COc1ccc2c(c[n+](C)c3c4cc5c(cc4ccc23)OCO5)c1OC,residual activity,[4],89%
same,residual activity,[5],79%
same,residual activity,[7],92%
same,residual activity,[9],91%
same,residual activity,[11],93%
same,residual activity,[16],94%
same,residual activity,[20],85%
